PNC inhibitor: High Content Assay for Compounds that inhibit the Assembly of the Perinucleolar Compartment | hit rate 3.1% among 140,000 | activity change (PNC), negative = inhibition, % at 10 µM | PC3M PTB-GFP, PNC prevalence imaging, 16 h; stronger effect = lower value;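 active means readout at or below -70, meaning at least 70% loss of cells showing the perinucleolar compartment, a nuclear body marking cancer cells; inconclusive means readout between -30 and a set limit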;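 further: plate controls were DMSO wells for no effect and camptothecin positive control wells for full effect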
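Read-out is percentage of cells bearing a perinucleolar compartment, from automated 20x imaging of fixed, Hoechst-stained PC3M PTB-GFP cells. Cells were seeded 4 h, then exposed 16 h to compound (23 nl of library stock) in duplicate plates.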
ALDH1A1 inh: qHTS Assay for Inhibitors of Aldehyde Dehydrogenase 1 (ALDH1A1). Potency, µM (series often up to 75.3 µM), without a hit: at the top dose activity, negative = inhibition, hits mostly inhibitors. AID 1030, 2008. hit rate 7.3% among 220,000. Purified ALDH1A1, NADH fluorescence, propionaldehyde substrate;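 further: potency means the concentration at half of the fitted maximal effect; plate controls were no enzyme wells and a reference inhibitor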
Target sequence (P00352 whole entry, looked up): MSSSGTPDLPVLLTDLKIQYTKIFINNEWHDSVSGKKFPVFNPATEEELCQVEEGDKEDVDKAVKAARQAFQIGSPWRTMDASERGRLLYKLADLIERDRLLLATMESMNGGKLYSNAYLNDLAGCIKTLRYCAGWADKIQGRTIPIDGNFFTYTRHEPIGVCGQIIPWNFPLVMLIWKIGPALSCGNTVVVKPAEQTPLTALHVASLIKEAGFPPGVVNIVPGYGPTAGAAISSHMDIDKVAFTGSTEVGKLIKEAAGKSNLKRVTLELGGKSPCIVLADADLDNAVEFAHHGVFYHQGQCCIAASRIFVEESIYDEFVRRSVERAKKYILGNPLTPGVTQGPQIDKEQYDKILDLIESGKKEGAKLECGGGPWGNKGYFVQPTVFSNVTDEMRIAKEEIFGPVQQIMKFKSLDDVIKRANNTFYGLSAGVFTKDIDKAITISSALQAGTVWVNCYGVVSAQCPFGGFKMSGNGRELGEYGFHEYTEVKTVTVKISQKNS
HPGD block: qHTS Assay for Inhibitors of HPGD (15-Hydroxyprostaglandin Dehydrogenase); 15-hydroxyprostaglandin dehydrogenase [NAD(+)] (Homo sapiens), P15428; purified HPGD, NADH fluorescence kinetic, PGE2 substrate; Potency, µM, without a hit: at the top dose activity change, negative = inhibition, hits mostly inhibitors; hit rate 4.3% among 150,000; AID 894, 2007; further: potency means the concentration at half of the fitted maximal effect
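20 nM HPGD preincubated 15 min at room temperature with compound in 50 mM Tris-HCl pH 8, 0.01% Tween 20. Started with 1 mM NAD+ and 30 uM prostaglandin E2; NADH fluorescence (360/450 nm) read 5 times over 30-s intervals, last minus first.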
Lamin A splicing: qHTS Assay for Modulators of Lamin A Splicing; HeLa LMNA splicing GFP/RFP minigene ratio, 48 h; Potency, µM (series often up to 46.1 µM), for inactives: at the top dose ratio change, negative = inhibition, actives largely listed as inhibitors; hit rate 0.01% among 200,000; active means well fitted inhibition curve with a large enough effect in the signal ratio, with a control signal flat, not every such curve was filed as active; inconclusive means small, poorly fitted or top-dose-only effect, or effect the other way, or a change in a side signal; the % refers to the signal ratio; further: potency means the concentration at half of the fitted maximal effect
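S3 HeLa cells stably expressing lamin A-EGFP splicing minigene plus DsRed2, 600 cells/well, 48 h compound exposure at 37C. Laser-scanning cytometry; analysed as GFP (500-530 nm)/RFP (575-640 nm) total intensity ratio; 0.5% DMSO vehicle.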
Luc counter: Counterscreen for Luciferase (Kinase-Glo TM) Inhibition. Luciferin 4-monooxygenase (Photuris pensylvanica), Q27757. Kinase-Glo luciferase, ATP luminescence, 8 min. Potency, µM (top dose mostly 38.3 µM), without a hit: top-dose activity change, negative = inhibition, most hits filed as inhibitors. hit rate 0.28% among 200,000. AID 1379, 2008; active means well fitted inhibition curve with a large enough effect; inconclusive means small, poorly fitted or top-dose-only effect; further: potency means the concentration at half of the fitted maximal effect; nearly all actives have a fitted effect of over 60% in size
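Compound is pinned into ATP-containing buffer (10 uM ATP, imidazole pH 7.2, 7 mM MgCl2). Kinase-Glo luciferase reagent is then added. Light output is recorded following an 8-min room-temperature incubation.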
* = called active by the depositor; [ ] = another dose, or the depositor's remark. Sampled rows, rich in hits. Any-hit rate of the full collection: about 10%. Unless noted, the call rests on the fitted dose curve; in most records, active means well fitted inhibition curve with a large enough effect (not every such curve was filed as active); inconclusive means small, poorly fitted or top-dose-only effect, or another doubt; inactive means no such curve, though single readings can be large or run the other way. Unless noted, on the % scale 0 is the no-effect control and ±100 the full control effect.

Screening COc1ccccc1CNc1cc(-c2cccc(C#N)c2)ncn1 returned ALDH1A1 inh inconclusive and Lamin A splicing -2.6%.
Cc1sc2nc(CN3CCOCC3)nc(Oc3ccc(NC(=O)c4ccco4)cc3)c2c1C was read as PNC inhibitor 36.9, ALDH1A1 inh 17.8µM* and Lamin A splicing 2.1%.
For Cc1ccc(C(=O)c2oc3ccccc3c2NC(=O)c2cc(-c3ccccc3)on2)cc1 the results were Lamin A splicing 11.1%[46 µM].
Screening O=S(=O)(NCc1cn2ccccc2n1)c1cc(F)ccc1F returned PNC inhibitor -100.0*, ALDH1A1 inh -3.8%, HPGD block -11.3%, Lamin A splicing -6.7% and Luc counter -0.4%.
For CCCCC(=O)NNC(=S)NC(=O)CCC the results were PNC inhibitor -11.3, ALDH1A1 inh -12.2%, HPGD block -14.0%, Lamin A splicing -11.1% and Luc counter 3.7%.
O=C1OC(c2ccccc2)/C(=C(/O)c2ccccc2)C1=O (centres undefined) was read as PNC inhibitor inconclusive, ALDH1A1 inh 0.794µM*, HPGD block -18.2%, Lamin A splicing 8.3% and Luc counter 1.6%.
Cc1cc(C(=O)CSc2nnnn2C)c(C)n1-c1ccc2c(c1)OCCO2 was read as PNC inhibitor 32.1, ALDH1A1 inh inconclusive, HPGD block 25.1µM*, Lamin A splicing inconclusive and Luc counter -5.5%.
`CCCCOC(=O)c1ccc(NC(=O)C2(c3cccs3)CCOCC2)cc1` gave Lamin A splicing 31.9%[46 µM].
`CCCSCCCNC(=O)c1cc2n(n1)CCCN(Cc1ccc(C)cc1)C2=O` gave Lamin A splicing 4.2%[46 µM].
For O=C(O)c1ccc(C(=O)Nc2cccc(NC(=O)C3CCCO3)c2)cc1 (centres undefined) the results were PNC inhibitor 19.3, ALDH1A1 inh 9.0%, HPGD block 22.4µM*, Lamin A splicing 6.3% and Luc counter -2.5%.
`Cc1ccc2c(c1)C(=O)C(=O)N2CCCOc1ccccc1` gave ALDH1A1 inh 0.112µM*, Lamin A splicing -13.5%[46 µM] and Luc counter 0.4%.
For Cc1cccc(NC(=S)NNC(=O)c2ccccc2OC(F)F)c1 the results were PNC inhibitor 9.9, ALDH1A1 inh 9.46µM*, HPGD block -11.0%, Lamin A splicing inconclusive and Luc counter -0.9%.
`COc1cccc(C(=O)c2c[nH]c(C(=O)NCc3cccnc3)c2)c1` gave ALDH1A1 inh -11.0%, Lamin A splicing 5.1%[9.22 µM] and Luc counter 2.4%.
`COc1ccc(Cc2nn3c(-c4ccccc4Br)nnc3s2)cc1` gave PNC inhibitor inconclusive, ALDH1A1 inh inconclusive, HPGD block inconclusive, Lamin A splicing inconclusive and Luc counter -2.3%.
Cc1ccc(C(=O)N/C(=C/c2cn(-c3ccccc3)nc2-c2ccccc2)C(=O)O)cc1 was read as ALDH1A1 inh 11.2µM*.
CCOc1ccc(-c2cn3c(n2)sc2cc(C(=O)NCCCN(CC)CC)ccc23)cc1 was read as Lamin A splicing 4.1%[46 µM].
For COC(=O)c1ccc(C(NC(=O)OCc2ccccc2)/C(C)=C/[C@@H](C)C(=O)NCc2cc(F)cc(F)c2)cc1 (some centres undefined) the results were ALDH1A1 inh inconclusive, HPGD block -12.5% and Luc counter 0.4%.
Screening CC1(C(=O)O)C=CCN1C(=O)c1ccccc1 (centres undefined) returned PNC inhibitor inconclusive, ALDH1A1 inh 8.1%, HPGD block -3.6%, Lamin A splicing -9.3% and Luc counter -1.6%.

Screens from PubChem BioAssay.
